ERAP1 inh – inhibitors of human ERAP1 aminopeptidase | actives 0.15% (n = 340,000) | AID 652197 | Q9NZ08 | recombinant ERAP1, Leu-AMC fluorescence, 60 min | inhibition, % at 10.7 µM;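 active = mean replicate inhibition of at least 30%, or all replicates individually reaching that 30% level; inactive = mean below 30% and not every replicate reaching it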;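 note: 0% = neutral control wells and 100% = L-leucinethiol positive control wells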
CaV13 ICDI inh – Disruptors of the CACNA1D IQ motif to Ca2+-dependent inactivation inhibitor domain association, primary screening, Förster resonance energy transfer in intact living …. actives 0.098% (n = 340,000). HEK cells, CFP/YFP FRET ICDI-IQ, plate reader, 10 min; percent FRET-ratio fall versus neutral wells. inhibition, % at 12.3 µM;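 active = mean replicate inhibition of at least 30% and at least 1% of replicates passing that level; inconclusive = only one of the two criteria is met; inactive = neither criterion is met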;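 note: 0% = median of the neutral control wells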
PDI turbidity – blocks human protein disulfide isomerase activity; P07237; PDI insulin aggregation turbidity, A650, 90 min; inhibition, % at 10 µM; actives 0.052% (n = 350,000); AID 588391;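 active = mean inhibition across replicates of 30% or more, whatever share of single replicates reach that level; inconclusive = mean inhibition below 30% while every single replicate reaches 30%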
PGC1a acetyl inh – modulators of PGC1a acetylation | U2OS PGC1a acetylation, AlphaScreen anti-acetyl-lysine; with virally co-expressed GCN5 acetyltransferase | inhibition, % at 15.6 µM | actives 0.17% (n = 350,000) | AID 651687;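 active = every replicate shows inhibition of at least 40%; inconclusive = mean inhibition at least 40% but some replicate below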;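 note: 0% = neutral control wells and 100% = positive control wells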
PglD DTNB – blocks C. jejuni PglD acetyltransferase activity; inhibition, % at 12.5 µM; purified PglD enzyme, DTNB colorimetric CoA detection; actives 0.098% (n = 360,000); AID 602405; in the data active = inhibition above about 16%, passing the limit was not always enough; inconclusive = no clear call, values can overlap the other calls
ERp5 inh – ERp5 (human) disulfide isomerase inhibition. Q15084. ERp5 insulin aggregation, absorbance 650 nm, 90 min. inhibition, % at 9.99 µM. actives 0.05% (n = 350,000);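 active = mean replicate inhibition above about 25%, with every replicate also reaching it, limit read from the data, passing the limit was not always enough; inconclusive = only one of those two criteria met; inactive = neither criterion met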
Target sequence (Q15084 whole entry, looked up): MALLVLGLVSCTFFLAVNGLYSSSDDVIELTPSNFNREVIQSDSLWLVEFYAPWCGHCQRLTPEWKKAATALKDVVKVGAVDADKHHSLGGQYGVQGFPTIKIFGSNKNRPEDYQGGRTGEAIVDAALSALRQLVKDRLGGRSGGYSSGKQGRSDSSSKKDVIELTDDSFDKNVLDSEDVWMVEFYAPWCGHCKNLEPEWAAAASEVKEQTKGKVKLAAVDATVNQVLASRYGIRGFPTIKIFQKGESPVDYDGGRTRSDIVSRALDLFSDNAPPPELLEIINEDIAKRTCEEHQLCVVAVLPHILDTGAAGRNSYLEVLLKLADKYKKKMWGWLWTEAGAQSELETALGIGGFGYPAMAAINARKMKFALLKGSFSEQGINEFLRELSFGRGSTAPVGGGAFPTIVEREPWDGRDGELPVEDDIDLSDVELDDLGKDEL
PglD confirm – blocks Campylobacter jejuni PglD acetyltransferase activity | shares compounds with PglD DTNB | Purified C. jejuni PglD, DTNB absorbance 412 nm | inhibition, % at 20 µM | 320 tested, under 10 active;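 active = mean inhibition across replicates of at least 20% with every single replicate also at 20% or more; inconclusive = mean inhibition at least 20% but some replicate falls below 20%; inactive = mean inhibition under 20% and not all replicates reach it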;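 note: initial rate of CoA release by acetyl transfer from AcCoA to the UDP-4-amino sugar; 0% = median of neutral control wells and 100% = median of positive control wells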
* marks the source's active call; other numbers are inactive results; ? = inconclusive; · = not tested or not shown; ! = a repeat was not active. A selection: hits, their analogues and other compounds. The true share with any hit is near 0.46%.

SMILES	ERAP1 inh	CaV13 ICDI inh	PDI turbidity	PGC1a acetyl inh	PglD DTNB	ERp5 inh	PglD confirm
CCC(=O)Nc1ccccc1C(=O)OCC(=O)Nc1ccc(S(N)(=O)=O)cc1	·	-5	-7	53	31*	·	-3
CCCCn1c(SCC(=O)N2CCCCC2)nc2cc(S(N)(=O)=O)ccc21	·	-11	-4	10	45*	·	2
O=c1oc2ccccc2cc1-c1ccccc1	2	-5	-5	-2	24*	1	-9
CCc1ccc(/C=C2\SC(=S)N(CCC(=O)Nc3cc(C)on3)C2=O)cc1	2	-19	-9	·	·	-9	·
COc1ccc(CCCNC(=O)C2(C)Cc3c(-c4ccc5c(c4)OCO5)ccnc3O2)cc1 (stereo not given)	11	-5	3	-54	22*	5	0
Fc1ccc(CNC(=S)NC2CCCCC2)cc1	-2	-3	0	-1	35*	0	3
CO[C@H](CN(C)C(=O)C1CCOCC1)[C@H](C)CN(C(=O)Nc1ccc(F)cc1)[C@@H](C)CO	0	·	·	10	2	-3	·
O=C(CCl)N=c1sccn1Cc1cccc2ccccc12	1	-3	-3	·	·	-5	·
Cc1nnc(N2C(=O)c3ccc(Br)cc3C2=O)s1	-4	-5	0	-2	22*	1	2
Cc1ccc2nc(Cl)c(C3CC(c4ccco4)=NN3C(=O)CCCC(=O)O)cc2c1 (stereo not given)	-2	-2	-4	9	·	-9	·
CCOC(=O)c1sc(N(Cc2ccccc2)C(=O)CSc2ncn[nH]2)nc1C	·	·	-3	-27	21*	·	0
O=Cc1ccc(OCCN2CCCC2=O)cc1	3	-4	1	-7	44*	2	-4
CC(C)NC(=O)N(C)C[C@H]1Oc2cc(C#Cc3ccc(F)cc3)ccc2S(=O)(=O)N([C@H](C)CO)C[C@H]1C	1	-4	-6	10	21*!	1	10
OC(CC#CCN1CCCCC1)(c1ccccc1)c1ccccc1	0	-6	-3	-4	27*	1	-10
CCCCNC(=S)NNc1c(Cl)cc(Cl)cc1Cl	-3	-2	-3	0	23*	-3	10
C[C@@H]1CN([C@@H](C)CO)C(=O)Cc2cc(NC(=O)CCN3CCOCC3)ccc2O[C@@H]1CN(C)Cc1ccncc1	1	·	·	1	0	2	·
COCC(=O)Nc1ccc2c(c1)C(=O)N(C)C[C@@H](OC)[C@H](C)CN(C(=O)C1CCCC1)[C@H](C)CO2	-3	·	·	0	-2	3	·
O=C(CN(C(=O)CNC(=O)c1cccs1)c1ccc(F)cc1)NC1CCCCC1	-2	-7	1	-9	25*	-5	0
O=C(COc1ccc2c3c(c(=O)oc2c1)CCCC3)N[C@@H](Cc1ccccc1)C(=O)O	0	·	·	-1	5	5	·
COCCOC(=O)N1C(=O)[C@@]2(c3cc(C#CC4(O)CCCCCC4)ccc31)[C@H](c1ccc(OCCO)cc1)N1[C@H](c3ccccc3)[C@H](c3ccccc3)OC(=O)[C@H]1[C@@H]2C(=O)N1CCN(c2ncccn2)CC1	-1	·	·	·	·	1	·
COC(CNc1cc(=O)oc2ccccc12)OC	·	-4	3	7	23*	·	1
CCN1CCc2c(OCC(=O)N3CCC(C)CC3)cccc2C1=O	-4	-7	8	12	-3	8	·
COc1ccc(NC(=O)Nc2ccc3c(c2)CC(=O)N([C@@H](C)CO)C[C@H](C)[C@@H](CN(C)C(=O)NC2CCCCC2)O3)cc1	0	·	·	-4	-2	-2	·
CCn1c(SCC(=O)Nc2ccc3c(c2)OCCO3)nnc1-c1ccccn1	·	-9	3	2	76*	·	-4
CCOC(=O)c1[nH]c(C)c(C(=O)OCC(=O)N2CCCCC2C)c1C (stereo not given)	·	-5	-2	7	23*	·	-2
SMILES	ERAP1 inh	CaV13 ICDI inh	PDI turbidity	PGC1a acetyl inh	PglD DTNB	ERp5 inh	PglD confirm
O=C(CCN1CCCCC1)N[C@@H]1C=C[C@H](CC(=O)N2CCC(Cc3ccccc3)CC2)O[C@@H]1CO	-5	·	·	-8	-1	1	·
CC(C)(C)C1CCc2[nH]c3ccccc3c(=O)c2C1 (stereo not given)	·	-5	-26	-3	28*	·	-2
COc1ccc2c3c([nH]c2c1)[C@H](CO)N(C(=O)c1cccnc1)CC31CCN(C(=O)NC(C)C)CC1	·	·	·	-3	·	·	·
CC(=O)N(C)C[C@@H]1Oc2cc(C#CC(C)C)ccc2S(=O)(=O)N([C@H](C)CO)C[C@H]1C	-6	·	·	-2	6	13	·
CC(C)NC(=O)N(C)C[C@H]1Oc2ccc(NC(=O)Nc3ccc(C(F)(F)F)cc3)cc2CC(=O)N([C@@H](C)CO)C[C@H]1C	5	·	·	-8	0	8	·
CN1C[C@@H](O)COC[C@H]2O[C@H](CC(=O)NC3CCCC3)CC[C@@H]21	2	·	·	3	3	1	·
C[C@H]1CN([C@@H](C)CO)C(=O)Cc2cc(NS(=O)(=O)c3cn(C)cn3)ccc2O[C@@H]1CN(C)Cc1ccc(C(F)(F)F)cc1	·	·	·	-10	·	·	·
CCN(CC)S(=O)(=O)c1ccc(NS(=O)(=O)c2cccc(C)c2)cc1	·	-4	-2	-26	25*	·	0
CC(=O)C1=C(O)C(=O)N(c2cccc(C(=O)O)c2)C1c1ccc(F)cc1 (stereo not given)	-2	-3	16	3	21*	7	-3
CC1CN2C(c3ccc([N+](=O)[O-])cc3)=CSC2=N1 (stereo not given)	2	8	-1	8	75*	1	2
COc1cc(C(=O)OCC(=O)NC2CCCC2)cc(NC(=O)c2ccco2)c1OC	·	-5	5	-12	-7	·	·
O=C(NC1CCS(=O)(=O)C1)/C(=C/c1ccc(Cl)cc1)NC(=O)c1ccccc1 (stereo not given)	-3	-5	-6	-6	76*	1	-5
CCCCN1C(=O)c2ccc(C(=O)Nc3ccc(C)c(S(=O)(=O)N(C)C)c3)cc2C1=O	·	-10	8	-1	25*	·	-1
COC(=O)[C@H]1[C@H](CO)[C@H]2Cn3c(ccc(-c4ccc(F)cc4)c3=O)[C@H]2N1S(C)(=O)=O	1	·	·	·	2	4	·
CN1CCN(C(=O)C[C@H]2CC[C@H](NS(=O)(=O)c3cccc(F)c3)[C@@H](CO)O2)CC1	1	·	·	1	-1	1	·
COC(=O)c1cccc(NC(=S)NCCC2=CCCCC2)c1	-1	·	2	·	66*	5	2
CCOc1nc(-c2ccccc2)ccc1-c1noc(-c2cccs2)n1	·	-9	-8	-3	21*	·	-9
CC(C)C#Cc1ccc([C@@H]2[C@@H](CO)N3C(=O)CN(C(=O)NC4CCCC4)C[C@H]23)cc1	-3	·	·	-10	·	5	·
COc1cccc(CNCCc2c[nH]c3ccccc23)c1OCc1ccc(F)cc1	·	-5	10	-41	26*	·	1
COc1cc(/C=C2\SC(=S)N(CC(=O)O)C2=O)ccc1OC(=O)c1ccco1	1	-2	9	·	-9	0	·

Screening data (PubChem)
